We go through 34 molecules from PubChem BioAssay (EPA / NIEHS).

Several values for one entry are separate records, joined by “and”; a condition that tells them apart may be missing. Equal entries are not always repeated. Activity calls are given as the source filed them. Rule for the calls: active = hit-call score of the fitted dose curve at least 0.9, where 1 is the maximum; inactive = score below 0.9.

X-box-binding protein 1 (Homo sapiens), sequence (P17861 whole entry, looked up): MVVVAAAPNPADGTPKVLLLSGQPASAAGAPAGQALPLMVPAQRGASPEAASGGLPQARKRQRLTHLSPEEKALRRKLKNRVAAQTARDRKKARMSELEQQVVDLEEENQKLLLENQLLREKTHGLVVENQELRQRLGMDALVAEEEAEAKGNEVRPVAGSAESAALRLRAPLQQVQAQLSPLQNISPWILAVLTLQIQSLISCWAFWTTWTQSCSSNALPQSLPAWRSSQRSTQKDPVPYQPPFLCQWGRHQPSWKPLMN

The experiment addresses X-box-binding protein 1 (Homo sapiens) (UniProt P17861). The experiment in a line: ATG_Xbp1_CIS: Attagene CIS-FACTORIAL HepG2 Assay for human X-box Binding Protein 1 (XBP1) (AID 2282972). Particulars: HepG2 XBP1 cis-element reporter, Attagene multiplex; actives raise or lower the signal. The method in brief:
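Human hepatoma HepG2, cis-element reporter system, 24 h treatment; mRNA quantified by RT-PCR/CE fluorescence; fit relative to DMSO.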
With `O=C(O)C(F)(F)C(F)(F)C(F)(F)C(F)(F)F`, the call was inactive.
For the molecule `O=C(O)C(F)(F)C(F)(F)OC(F)(F)F`, the outcome was inactive.
As to `O=S(=O)(O)C(F)(F)C(F)(F)C(F)(F)C(F)(F)C(F)(F)C(F)(F)C(F)(F)F`, the molecule was classed as inactive.
Regarding `CS(C)(=O)=O`, the outcome was inactive.
Regarding `FC(F)(F)C(F)(F)C(F)(F)N(C(F)(F)C(F)(F)C(F)(F)F)C(F)(F)C(F)(F)C(F)(F)F`, the molecule was classed as inactive.
The same measure, in the same setting: next, `CC(C)c1ccccc1N`: “inactive”; `[Co]`: “inactive”.
Same read-out and setting: next, `COC(=O)C1CCC(C(=O)OC)CC1` (centres undefined): “inactive”; `FC(F)(F)C(F)(F)C(F)(F)C(F)(F)C(F)(F)C(F)(F)C(F)(F)Br`: “inactive”.
Consider `CCCCCCOC(=O)c1ccccc1`, for which the molecule was classed as inactive.
For the molecule `CCc1c(Br)c(Br)c(Br)c(Br)c1Br`, the result was inactive.
As to `CC/C=C\CCOC(C)=O`, the call was inactive.
Regarding `FC(F)(F)C(F)(F)C(F)(F)C(F)(F)C(F)(F)C(F)(F)C(F)(F)C(F)(F)CCS`, the result was inactive.
For the molecule `OCCCC(F)(F)C(F)(F)C(F)(F)C(F)(F)C(F)(F)C(F)(F)C(F)(F)F`, the AC50 was 72.5 µM (active) and 97.8 µM (active).
On to `CC(=O)Nc1ccc(N=Nc2cc(C)ccc2O)cc1`, for which the result was inactive.
`O=C(O)C(F)(F)C(F)(F)C(F)(F)C(F)(F)C(F)(F)C(F)(F)C(F)(F)C(F)(F)C(F)(F)C(F)(F)C(F)(F)C(F)(F)C(F)(F)F`: the result was inactive.
The same measure, in the same setting: next, `O=P(O)(O)OCCC(F)(F)C(F)(F)C(F)(F)C(F)(F)C(F)(F)C(F)(F)F`: “inactive”; `CC(C)(C)C(=O)CC(=O)C(F)(F)C(F)(F)C(F)(F)F`: “inactive”; `O=C(O)C(F)(F)C(F)(F)C(F)(F)F`: “inactive”.
For `NC(=O)C(F)(F)C(F)(F)C(F)(F)C(F)(F)F`, the call was inactive.
On the same count and under the same terms, next, `O[Si](c1ccccc1)(c1ccccc1)c1ccccc1`: “inactive”.
Consider `OCCCC(F)(F)C(F)(F)C(F)(F)F`, for which the result was inactive.
The same measure, in the same setting: next, `FC(F)(F)C(F)(F)C(F)(F)C(F)(F)C(F)(F)CCI`: “inactive”.
On to `COC(OC(C)=O)c1ccccc1` (centres undefined), for which the molecule was called inactive.
On to `O=C(CC(=O)C(F)(F)C(F)(F)F)C(F)(F)F`, for which the molecule was called inactive.
As for `FC(F)(F)C(F)(F)C(F)(F)C(F)(F)C(F)(F)C(F)(F)CCS`, the call was inactive.
The same measure, in the same setting: next, `CCCCCCCOC(=O)c1ccccc1C(=O)OCCCCCCC`: “inactive”.
Regarding `O=C(O)C(F)(F)C(F)(F)C(F)(F)C(F)(F)C(F)(F)C(F)(F)C(F)(F)C(F)(F)Cl`, the AC50 was 58.7 µM (active) and 50 µM (active).
With `O=C(O)C(F)(F)C(F)(F)C(F)(F)C(F)(F)C(F)(F)C(F)(F)C(F)(F)C(F)(F)C(F)(F)C(F)F`, the molecule was classed as inactive.
Turning to `Nc1ccc(Oc2cccc(Oc3ccc(N)cc3)c2)cc1`, the AC50 is 42 µM (active).
For the molecule `CCCCCC=O`, the result was inactive.
As to `CCCCCCC(C)OC(=O)CCCCC(=O)OC(C)CCCCCC` (centres undefined), the call was inactive.
Consider `c1ccc(B(c2ccccc2)c2ccccc2)cc1`, for which the AC50 was 31.7 µM (active).
For `CC(CCl)OP(=O)(OC(C)CCl)OC(C)CCl` (centres undefined), the result was inactive.

Usually AC50 stands for the concentration at which the activity in the assay is half-maximal.
